Measured values: PubChem BioAssay AID1224854 (National Center for Advancing Translational Sciences (NCATS), 2016)
Records with an inconclusive call do not appear. Entries that show only a call come without a potency. Calls of active or inactive are those of the source. Calls come from the whole dose curve; as a rule, active = well fitted activation curve with a large enough effect; inconclusive = small, poorly fitted or top-dose-only effect; inactive = flat fitted curve, though single readings scatter.

experiment: Cell viability assay for measurement of the protective activity of small molecules against cell death caused by Zika virus infection in human astrocytoma cells; conditions: SNB-19 Zika virus cytoprotection, ATP luminescence, 72 h; series mostly up to 46.1 µM
From the text: National Center for Advancing Translational Sciences [NCATS] Johns Hopkins University School of Medicine Florida State University Assay Overview: Zika virus infection causes cell death in certain cell types including human neural progenitor cells (hNPCs), astrocytes, and astrocytoma cell line (SNB-19). This cell viability assay measures the ATP content (level) in human astrocytoma cells (SNB-19) using a luminescence readout that is proportional to viable cell numbers. Decrease in the luminescence signal after Zika virus infection indicates the cell death caused by Zika virus. Small molecule inhibitors […] the decreased luminescence signal after Zika virus infection, indicating the protective effect of that small molecule on the cell death caused by Zika virus infection. This observed protective effect of small molecules against Zika virus induced cell death may result from inhibition of virus replication or cellular response to the virus infection.
Assay Protocol Summary: The medium for SNB-19 cells is composed of RPMI 1640 (ATCC, Cat.# 30-2001), 10% fetal bovine serum (FBS) (GE healthcare Life Sciences, Cat.# SH30071.03), and 1% Pen/Strep (Gibco, Cat.# 15140-122). The ATP content assay kit (PerkinElmer, Cat.# 6016731) was used to determine cell viability. The reagent was reconstituted and prepared as described by the manufacturer. Cells were seeded in 384- or 1536-well assay plates and cultured at 37 C with 5% CO2 for 16 to 20 hours. The typical cell seeding density in the 1536-well plate assay is 250 cells/well in 3ul medium for SNB-19 cells in tissue culture treated plates. Compounds were added to cells and incubated for one hour before addition of ZIKV solution to cells (2 FFU/cell). After incubation at 37 C with 5% CO2 for 72 hours, the reagent mixture of the ATP content assay kit was added to each well, followed by incubation at room temperature for 10 minutes. The luminescence intensity of the assay plates was measured using a ViewLux plate reader (PerkinElmer). […] The percentage inhibitions of the decreased cell viability by small molecule inhibitors were then calculated.

Row | SMILES | Potency
1 | C/C(=N\O)c1ccc(OCC(=O)N2CCCCC2)cc1 | inactive
2 | CN(C)c1ccc(C(=C2C=CC(=[N+](C)C)C=C2)c2ccccc2)cc1 | inactive
3 | Cc1ccc(C(=O)c2ccc(CC(=O)O)n2C)cc1 | inactive
4 | CC1(C)OC2=C(C(=O)c3ccccc3C2=O)[C@H](NCc2ccccc2)[C@H]1O | inactive
5 | COCCn1c2c([n+](Cc3cnccn3)c1C)C(=O)c1ccccc1C2=O | inactive
6 | O=C1NC(=O)C(=Cc2ccc(-c3ccc(F)cc3)o2)S1 | inactive
7 | CC(C)c1ccc2oc3nc(N)c(C(=O)O)cc3c(=O)c2c1 | inactive
8 | CCOC1OC(=O)C[C@H]1NC(=O)[C@@H]1CCCN1C(=O)[C@@H](NC(=O)c1ccc(N)c(Cl)c1)C(C)(C)C (stereo not given in full) | inactive
9 | CC(C(=O)O)c1ccc(C(=O)c2cccs2)cc1 (stereo not given) | inactive
10 | O=C(O)c1cc([N+](=O)[O-])ccc1NCCCc1ccccc1 | inactive
11 | OCc1ccc(-c2ccc(-c3ccc(CO)s3)o2)s1 | inactive
12 | CCCC(=O)OC[C@@H](OC(=O)CCC)[C@@H](OC(=O)CCC)[C@H](Cn1c2nc(=O)[nH]c(=O)c-2nc2cc(C)c(C)cc21)OC(=O)CCC | inactive
13 | Cc1c(NC(=O)c2ccc(C(C)(C)C)cc2)cccc1-c1cn(C)c(=O)c(Nc2ccc(C(=O)N3CCOCC3)cc2)n1 | 21.8 µM (active)
14 | [O-][n+]1ccccc1SSc1cccc[n+]1[O-] | inactive
15 | Cc1nc(N)sc1-c1ccnc(Nc2ccc(N3CCOCC3)cc2)n1 | inactive
16 | COc1ccc(NC(=O)/C=C/c2ccc(Cl)cc2)cc1 | inactive
17 | COc1cc(NC(C)CCCN)c2ncccc2c1 (stereo not given) | 17.3 µM (active)
18 | CCCCCCCCCCCC(=O)[O][Sn]([CH2]CCC)([CH2]CCC)[O]C(=O)CCCCCCCCCCC | inactive
19 | O=C(c1ccccc1)c1ccc2n1CCC2C(=O)O (stereo not given) | inactive
20 | Oc1cc(O)cc(/C=C/c2ccc(O)c(O)c2)c1 | inactive

Row | SMILES | Potency
21 | CC(C(=O)O)c1ccc(C(=O)c2ccccc2)s1 (stereo not given) | inactive
22 | CN1CCN(c2cc3c(nn2)Oc2ccccc2N3C)CC1 | inactive
23 | O=C(Nc1ncc([N+](=O)[O-])s1)c1cccs1 | inactive
24 | O=c1oc2cc(O)ccc2s1 | inactive
25 | O=C1c2ccccc2C(=O)c2c(NCCc3ccc(O)cc3)ccc(NCCc3ccc(O)cc3)c21 | 19.5 µM (active)
26 | NC(=O)c1cccc2[nH]c(-c3ccc([C@H]4CCCN4)cc3F)nc12 | inactive
27 | Nc1ccc2c(c1)CN1C(=O)c3ccccc3C1=N2 | inactive
28 | Cc1c(C(=O)O)c(O)cc2c1C(=O)c1c(O)c([C@@H]3O[C@H](CO)[C@@H](O)[C@H](O)[C@H]3O)c(O)c(O)c1C2=O | inactive
29 | O=C(OCc1ccccc1)c1ccc(O)cc1 | inactive
30 | O=C1c2ccccc2-[n+]2ccc3c([nH]c4ccccc43)c21 | inactive
31 | Cc1oncc1C(=O)Nc1ccc(C(F)(F)F)cc1 | inactive
32 | O=c1c(-c2ccc(O)cc2)coc2cc(O)ccc12 | inactive
33 | C=CCCCCCCCCC(=O)O | inactive
34 | CC(=O)Oc1ccccc1C(=O)Nc1ncc([N+](=O)[O-])s1 | 31.6 µM (active)
35 | CC1(C)Cc2c(sc(NC(=S)NC(=O)c3ccccc3)c2C(=O)O)CO1 | inactive
36 | O=C1C(Cl)=C(NCCN2CCOCC2)C(=O)c2ncccc21 | inactive
37 | O=c1cc(-c2ccccc2)oc2cc(O)c(O)c(O)c12 | inactive
38 | C=C1C(=O)[C@@]23C(CC[C@@H]1[C@H]2O)[C@@]12CO[C@]3(O)[C@@H](O)[C@@H]1C(C)(C)CC[C@@H]2O (stereo not given in full) | inactive
39 | c1ccc(CCNc2nc(-c3ccccc3)cs2)cc1 | inactive
40 | Clc1ccccc1-c1nc(-c2ccncc2)no1 | inactive
